Screening data deposited in PubChem by National Center for Advancing Translational Sciences (NCATS).
Only some compounds are listed: those with a hit (about 1% of all), similar ones and a draw of the others.
gsp agonist – qHTS for Agonist of gsp, the Etiologic Mutation Responsible for Fibrous Dysplasia/McCune-Albright Syndrome: qHTS; gsp mutant cells, cAMP HTRF, 30 min; Potency, µM (series often up to 76.9 µM), for the others: at the highest dose activation (cAMP increase), actives largely listed as activators; hit rate 0.13% among 340,000; AID 624287, 2012; active means well fitted activation curve with a large enough effect; inconclusive means small, poorly fitted or top-dose-only effect, or another doubt; inactive means no such curve, though single readings can be large or run the other way; cell line not stated here;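 further: phosphodiesterase inhibitor Ro 20-1724 added with compounds to block cAMP breakdown; potency means the concentration at half of the fitted maximal effect; nearly all actives have a fitted effect of over 60% in size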
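Cells stably selected in G418 were plated at 2000/well, grown 16-24 hr, then given compounds in DMSO with the PDE inhibitor […] (300 uM solution added) for 30 min at 37C; cAMP was read by HTRF.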
gsp antagonist – qHTS for Antagonists of gsp, the Etiologic Mutation Responsible for Fibrous Dysplasia/McCune-Albright Syndrome: qHTS. gsp-mutant cells, cAMP HTRF, 30 min. Potency, µM (titrated, usually from 76.9 µM), inactives show top-dose activity change, negative = inhibition, hits mostly inhibitors. hit rate 0.4% among 340,000; calls by dose curve; cell line not stated here;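 further: intracellular cAMP measured with PDE inhibitor Ro 20-1724 present during compound exposure; potency means the concentration at half of the fitted maximal effect; on the % scale 0 is the no-effect control and ±100 the full control effect; nearly all actives have a fitted effect of over 65% in size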
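G418-selected cells were plated in DMEM/10% FBS for 16-24 h at 37C, then treated with compounds plus the PDE inhibitor […] (300 uM solution added) for 30 min at 37C. Intracellular cAMP was measured by HTRF after 30 min lysis at room temperature.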
TSHR antagonist – Antagonists of the Thyroid Stimulating Hormone Receptor: HTS campaign; Thyrotropin receptor (Homo sapiens), P16473; TSHR-expressing cells, TSH-stimulated cAMP HTRF, 2 h; active compounds read low; activity change, negative = inhibition, % at 11.5 µM; hit rate 0.2% among 330,000; AID 504810, 2011;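 active means activity change below a set negative limit, meaning inhibition stronger than a set level, cut at about -70% in these data; inconclusive means activity change between two set negative limits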; further: on the % scale 0 is the no-effect control and ±100 the full control effect
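Cell-based HTRF cAMP assay; TSHR cells + compound, TSH EC80 (4nM final), 2 h, 37 deg C. Lysis with anti-cAMP cryptate and cAMP-d2, 30 min RT, read 665/620 nm.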
RXFP1 ag – qHTS Assay for Agonists of the Relaxin Receptor RXFP1; hit rate 0.3% among 370,000; Potency, µM (highest dose often 57.5 µM), inactives show at the highest dose activation, most hits filed as activators; AID 2676, 2010; HEK293T-RXFP1 cAMP TR-FRET, 30 min; response scale: percent of porcine relaxin response, buffer zero; Relaxin receptor 1 (Homo sapiens), Q9HBX9; active means well fitted activation curve with a large enough effect; inconclusive means small, poorly fitted or top-dose-only effect; further: potency means the concentration at half of the fitted maximal effect; on the % scale 0 is the no-effect control and ±100 the full control effect; nearly all actives have a fitted effect of over 60% in size
Target sequence (Q9HBX9 whole entry, looked up): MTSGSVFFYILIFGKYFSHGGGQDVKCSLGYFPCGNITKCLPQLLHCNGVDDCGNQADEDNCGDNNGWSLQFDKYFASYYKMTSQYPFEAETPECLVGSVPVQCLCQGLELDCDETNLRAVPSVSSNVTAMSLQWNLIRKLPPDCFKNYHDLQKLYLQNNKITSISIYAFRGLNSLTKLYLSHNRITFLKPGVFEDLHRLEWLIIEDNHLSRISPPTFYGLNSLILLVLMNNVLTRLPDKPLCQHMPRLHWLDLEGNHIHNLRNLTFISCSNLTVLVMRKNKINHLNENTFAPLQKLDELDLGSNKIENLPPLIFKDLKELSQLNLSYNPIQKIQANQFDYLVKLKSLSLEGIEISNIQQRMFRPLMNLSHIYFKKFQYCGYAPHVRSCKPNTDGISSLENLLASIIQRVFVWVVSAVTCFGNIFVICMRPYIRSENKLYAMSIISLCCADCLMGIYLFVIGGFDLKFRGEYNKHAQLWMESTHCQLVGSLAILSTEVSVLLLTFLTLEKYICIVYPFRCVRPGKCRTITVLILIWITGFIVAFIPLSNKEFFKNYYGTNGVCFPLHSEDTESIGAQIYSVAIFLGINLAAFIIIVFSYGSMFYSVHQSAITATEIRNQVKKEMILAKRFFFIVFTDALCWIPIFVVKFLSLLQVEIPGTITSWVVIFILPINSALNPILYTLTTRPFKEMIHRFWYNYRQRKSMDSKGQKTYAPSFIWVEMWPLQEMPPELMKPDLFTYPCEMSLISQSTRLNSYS
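cAMP rise read by TR-FRET after 30 min, 37C compound exposure (up to 58 uM) in RXFP1-transfected HEK293 cells with Ro 20174 present. EC50 from Hill-equation fits, with 29 nM porcine relaxin as 100% and buffer as basal.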
RXFP1 antag – qHTS Assay for Antagonists of the Relaxin Receptor RXFP1; Relaxin receptor 1 (Homo sapiens), Q9HBX9; HEK293-RXFP1, relaxin-stimulated cAMP HTRF, 30 min; active compounds read low; activity change, negative = inhibition, % at 57.5 µM; hit rate 0.59% among 350,000; AID 1259400, 2018;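 active means activity change of -60% or lower, but not beyond a set lower limit; inconclusive means change between -60% and -40%, or beyond the set limit; inactive means change above -40%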; further: on the % scale 0 is the no-effect control and ±100 the full control effect
* = called active by the depositor; u = inconclusive; x = no result given; ! = not confirmed by another sample; [ ] = dose if it differs, or a comment.

SMILES	gsp agonist	gsp antagonist	TSHR antagonist	RXFP1 ag	RXFP1 antag
CCc1ccc(S(=O)(=O)c2c(C(=O)c3ccc(C)c(C)c3)cnc3ccccc23)cc1	x	x	x	0.0%	5.7
CN=c1scc(-c2ccccc2F)n1/N=C/c1ccc(O)c(O)c1O	2.5%[15.4 µM]	15.5%	-5.0	-2.6%	-64.9*
Nc1nonc1-n1nnc(C(=O)N/N=C/c2cccnc2)c1CSc1ccc(Cl)cc1	-7.0%	35.5µM*	-22.5	0.9%	-64.8*
COc1ccc(C(=O)CN2CCN(c3ncccn3)CC2)cc1	36.8%	50.1µM*	3.8	3.2%	-0.9
CCOC(=O)/C(=N\Nc1ccccc1Cl)N1CC(C)OC(C)C1 (stereo not drawn)	26.1%	-13.2%	8.7	1.6%	-67.3*
CCOC(=O)N1CCN(C(=O)CCCN2C(=O)CSc3nc(C)cc(C)c32)CC1	17.7%	50.1µM*	33.3	0.4%	-13.4
CCCCNC(=S)NCC(c1ccccc1)c1c[nH]c2ccccc12 (stereo not drawn)	-14.9%	-28.9%	-2.9	1.0%	-9.4
Cc1ccc(-n2nc(C)c(C(=O)NCCCN3CCN(c4ccccc4F)CC3)c2-n2cccc2)cc1	x	x	x	-0.1%	u
CC1CCCCC1NC(=O)COC(=O)c1c2c(nc3ccccc13)/C(=C\c1ccco1)CC2 (stereo not drawn)	u	-13.2%	x	x	-65.5*
O=C(NC1CCCC1)c1cc2cc(Br)ccc2o1	2.51µM*	7.7%	-19.1	1.0%	-0.3
CCOc1ccc(CNC(=O)CSc2nnc(C)c3c(C)n(-c4ccc(Cl)cc4)nc23)cc1	x	x	x	u	-10.7
CCCC(=O)N1CCN(c2ccc(NC(=O)c3cc4ccccc4o3)cc2Cl)CC1	-4.2%	u	-86.7*	-0.5%	u
Cc1cccc(Cl)c1NC(=O)N1CCN(c2ccnc3cc(Cl)ccc23)CC1	22.6%	28.2µM*	-3.3	3.1%	-4.3
CCN(CC)CCN	x	x	x	x	-19.2
Cc1ccc(S(=O)(=O)N(C)CC(=O)Nc2ccc(C)cn2)cc1	1.2%	-4.5%	8.6	1.2%	-3.0
CCCN1C(=O)C2(OCCO2)c2cc(Cl)ccc21	-4.8%	-5.6%	-1.6	-0.2%	-9.2
CC1C(c2ccc3c(c2)OCO3)c2cc3c(cc2OC1N1CCOCC1)OCO3 (stereo not drawn)	1.1%	-2.9%	x	x	-72.9*
O=[N+]([O-])/C=C\c1ccc(N2CCCC2)c(F)c1	1.7%	-7.3%	-7.8	0.2%	-67.8*
CC1=NN(c2ccccc2)C(=O)/C1=C/c1cccc(C)c1	-6.1%[15.4 µM]	-15.2%	1.2	-0.3%	-27.5
Cc1ccc(C)c(N2CCN(C(=O)c3cnn(C(C)(C)C)c3C3CCN(C(=O)OC(C)(C)C)CC3)CC2)c1	x	x	x	-2.4%	4.6
CCOc1ccc(-n2c(SCC(=O)Nc3ccc(CC)cc3)nc3c(oc4ccccc43)c2=O)cc1	x	x	x	0.2%	x
CCCCn1c(=N)n(CCOc2ccc(C)cc2)c2ccccc21	-1.2%	4.8%	2.9	2.4%	-75.2*
CC(C)Cn1c(N)c(C(=O)COC(=O)c2cccc(Cl)c2)c(=O)n(C)c1=O	4.1%[15.4 µM]	50.1µM*	-5.5	7.1%	-33.8
CN(CCC#N)C(=O)CSc1ncnc2sc(-c3ccccc3)cc12	-6.9%	-31.6%	-16.9	3.3%	-6.2
CC(C)S(=O)(=O)C1=NSC2=NC(=O)/C(=C\c3ccc(-c4ccccc4)o3)C(=N)N21	1.2%	u	-85.6*	1.2%	3.5
O=C1C2CCCN2C(c2ccc(Br)cc2)N1c1ccc(F)cc1 (stereo not drawn)	-5.3%	50.1µM*	-7.4	0.8%	x
CCCNC(=O)COC(=O)c1cc2c(=O)n3ccccc3nc2s1	11.2µM*	3.2%	19.1	u	12.0
